PubChem BioAssay
The list shows a part of the results. The source made the active and inactive calls. Rule as the data show it, unless noted: active = activation above about 33%; inactive = the rest.

Columns and labels:
[1] = lowers stimulated NF-kB luciferase signal in Jurkat – cell-based, luminescence, single concentration, T-cell NF-kB inhibitor project, confirmation (AID 435020;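 active = inhibition reaching about 45% at 4 µM in either replicate, limit read from the data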;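 also: plate controls were PMA/ionomycin stimulated DMSO wells for no effect and unstimulated DMSO wells for full effect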); conditions: PMA/ionomycin-induced, 16 h, at 4 µM, stronger effect = higher value
[2] = molecular target: Sentrin-specific protease 8 (Homo sapiens) (UniProt Q96LD8); assay: human SENP8 peptidase blockers, hit retest – biochemical, luminescence, single concentration, confirmation (AID 488912;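 active = mean inhibition across replicates above about 50%, limit read from the data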); conditions: Recombinant SENP8, Z-RLRGG-aminoluciferin luminescence, 60 min; at 12.5 µM; stronger effect = higher value
[3] = molecular target: Sentrin-specific protease 6 (Homo sapiens) (UniProt Q9GZR1); assay: inhibition of human SENP6 catalytic domain – biochemical, luminescence, single concentration, confirmation (AID 488915;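 active = mean inhibition above about 50% in the one-dose retest, limit read from the data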); conditions: recombinant SENP6, Z-RLRGG-aminoluciferin luminescence; at 12.5 µM; stronger effect = higher value
[4] = molecular target: Sentrin-specific protease 7 (Homo sapiens) (UniProt Q9BQF6); assay: human SENP7 peptidase blockers, hit retest – biochemical, luminescence, single concentration, confirmation (AID 488917;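 active = mean inhibition above about 50% in the one-dose retest, limit read from the data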); conditions: recombinant SENP7, Z-RLRGG-aminoluciferin luminescence, 40 min; at 12.5 µM; stronger effect = higher value
Caspase-3 (Homo sapiens) = Caspase-3 (Homo sapiens) (UniProt P42574); assay: human caspase-3 activity blockade, out-of-family – biochemical, single concentration, selectivity assay for SENP inhibitor project, confirmation (AID 488918;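 active = mean inhibition above about 50%, limit read from the data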;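 also: plate controls were enzyme with DMSO for no effect and wells without caspase-3 for full effect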); conditions: purified caspase-3, Z-DEVD-aminoluciferin luminescence, 60 min; at 12.5 µM; stronger effect = higher value
[5] = Ultra-Glo luciferase signal interference – biochemical, single concentration, SENP8 reaction pre-completed, artefact control for SENP inhibitor project, confirmation (AID 488919;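 active = mean inhibition above about 50% when retested at one dose, limit read from the data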;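 also: plate controls were DMSO wells with completed reaction for no effect and substrate without enzyme for full effect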); conditions: Pre-incubated SENP8/Z-RLRGG-aminoluciferin, luciferase luminescence interference; at 12.5 µM; stronger effect = higher value
[6] = PERK-eIF2a-CHOP pathway stimulators, retested – cell-based, CHO-CHOP luciferase reporter, single concentration, confirmation (AID 463112); conditions: CHO-CHOP cells, CHOP-luciferase reporter luminescence; at 10 µM; stronger effect = higher value; percent of tunicamycin response, DMSO as zero;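 also: 0% = DMSO wells and 100% = tunicamycin 10 µg/mL wells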
[7] = apoptosome-driven caspase-3 activation blockers – biochemical, fluorescence, DEVD-Rh110, 20 µM, confirmation (AID 504614;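 active = mean inhibition of at least 40% at 20 µM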;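 also: plate controls were DMSO wells for no effect and DEVD-CHO caspase inhibitor control wells for full effect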); conditions: reconstituted apoptosome, caspase-3 DEVD-Rh110 fluorescence; at 20 µM; stronger effect = higher value
[8] = detection-step artefacts after completed caspase reaction – biochemical, fluorescence, Rh110, 20 µM, artefact control for Apaf-1 inhibitor project, confirmation (AID 504615;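 active = signal rise of 40% or more at 20 µM, treated as a fluorescence artifact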); conditions: quenched caspase reaction, at 20 µM, stronger effect = higher value
[9] = molecular target: Carboxy-terminal domain RNA polymerase II polypeptide A small phosphatase 1 (Homo sapiens) (UniProt Q9GZU7); assay: SCP1 melting temperature change from compounds – biophysical, differential scanning fluorimetry, orthogonal assay for Scp-1 inhibitor project, confirmation (AID 540329;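 active = substances whose mean melting-temperature shift, as a percentage of the reference inhibitor's shift, reaches about 5.3%, limit read from the data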;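 also: 0% = Tm of DMSO wells and 100% = Tm with sodium orthovanadate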); conditions: Recombinant SCP1, Sypro Orange thermal shift Tm; at 40 µM; stronger effect = higher value
[10] = NF-kB reporter suppression in CF airway cells – cell-based, GFP fluorescence, single concentration, confirmation (AID 602472; in the data active = inhibition above about 40%;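 also: stimulus PAF is a Pseudomonas aeruginosa filtrate and not platelet activating factor; plate controls were DMSO wells with stimulus for no effect and unstimulated DMSO wells for full effect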); conditions: KKLEB CF airway cells, PAF-induced NF-kB-GFP fluorescence, overnight; at 5 µM; stronger effect = higher value
[11] = NFkB reporter suppression in cystic fibrosis bronchial cells – cell-based, uHTS hits, panel, cytotoxicity readout, dose response (AID 624344); conditions: CF bronchial epithelial cells, PAF-induced NFkB reporter inhibition, with PAF, run 1; at 79 µM (top of the series) unless noted
[12] = as above; conditions: CF bronchial epithelial cells, PAF-induced NFkB reporter inhibition, with PAF, run 2; at 79 µM (top of the series) unless noted
[13] = Brca1-Bard1 BiLC signal decrease – luminescence, single concentration, counter-screen for Mdm2/MdmX interaction inhibitor project, confirmation (AID 504668; call rule not given here); conditions: Brca1/Bard1 bimolecular luciferase complementation counterscreen, at 8 µM, stronger effect = higher value
[14] = molecular target: Protein Mdm4 (Homo sapiens) + E3 ubiquitin-protein ligase Mdm2 (Homo sapiens) (UniProt O15151+Q00987); assay: human Mdm2/MdmX binding disruption – cell-based, luminescence, single concentration, set 2, confirmation (AID 504601;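 active = mean inhibition of the luminescence signal across two replicates at or above 26 percent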); conditions: SaOS-2 split-luciferase Mdm2/MdmX complementation, at 8 µM, stronger effect = higher value
[15] = molecular target: Tumor necrosis factor receptor superfamily member 10B (Homo sapiens) (UniProt O14763); assay: viability loss of caspase-8 NB7 cells with TRAIL – with/without TRAIL, luminescence panel, confirmation (AID 651596; in the data active = activity above about 50%); conditions: NB7 neuroblastoma + caspase-8, TRAIL sensitization, NB7 Caspase-8, with TRAIL, mean of runs, at 10 µM, stronger effect = higher value
[16] = as above; conditions: NB7 neuroblastoma + caspase-8, without TRAIL, NB7 Caspase-8, without TRAIL, mean of runs, at 10 µM
[17] = inhibition of PEG-3 promoter luciferase signal – cell-based, HeLa, luciferase reporter, single concentration, confirmation (AID 602417;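 active = at 20 µM dose, 40% or more inhibition averaged across four replicates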); conditions: HeLa PEG-Prom luciferase reporter, luminescence, overnight; at 20 µM; stronger effect = higher value
[18] = HIF-2a driven luciferase blockers, single dose – luminescence, 786-0 RCC cells, confirmation (AID 651580;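 active = mean inhibition across four replicates of at least 40 percent at the single tested concentration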); conditions: HIF-2a luciferase reporter luminescence, overnight, at 18.8 µM, stronger effect = higher value
[19] = HIF-1a luciferase reporter signal reduction – MiaPaCa-2 cells, single concentration, counter-screen for HIF-2a inhibitor project, confirmation (AID 651589;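 active = mean inhibition of the reporter signal across four replicates at the single tested dose of 50% or more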); conditions: MiaPaCa-2 HIF-1a luciferase reporter, desferoxamine, overnight; at 18.8 µM; stronger effect = higher value
PEG-3 [20] = molecular target: PEG-3 (UniProt Q6IN02); assay: inhibition of PEG-3 promoter-driven reporter – cell-based, HeLa, luciferase, CREF/GAPDH counter-screen panel, dose response (AID 624167); conditions: CREF/GAPDH counter-screens; HeLa PEG-Prom luciferase reporter, overnight, run 1, dose range 1, at 100 µM (top of the series) unless noted
PEG-3 [21] = molecular target: PEG-3 (UniProt Q6IN02); assay: as above; conditions: CREF/GAPDH counter-screens; HeLa PEG-Prom luciferase reporter, overnight, run 2, dose range 1, at 100 µM (top of the series) unless noted
Rat fibroblasts (CREF) [22] = assay: as above; conditions: CREF/GAPDH counter-screens; run 1, dose range 1, at 100 µM (top of the series)
Rat fibroblasts (CREF) [23] = assay: as above; conditions: CREF/GAPDH counter-screens; run 2, dose range 1, at 100 µM (top of the series)

Protein Mdm4 (Homo sapiens) + E3 ubiquitin-protein ligase Mdm2 (Homo sapiens), sequence (O15151 whole entry, looked up): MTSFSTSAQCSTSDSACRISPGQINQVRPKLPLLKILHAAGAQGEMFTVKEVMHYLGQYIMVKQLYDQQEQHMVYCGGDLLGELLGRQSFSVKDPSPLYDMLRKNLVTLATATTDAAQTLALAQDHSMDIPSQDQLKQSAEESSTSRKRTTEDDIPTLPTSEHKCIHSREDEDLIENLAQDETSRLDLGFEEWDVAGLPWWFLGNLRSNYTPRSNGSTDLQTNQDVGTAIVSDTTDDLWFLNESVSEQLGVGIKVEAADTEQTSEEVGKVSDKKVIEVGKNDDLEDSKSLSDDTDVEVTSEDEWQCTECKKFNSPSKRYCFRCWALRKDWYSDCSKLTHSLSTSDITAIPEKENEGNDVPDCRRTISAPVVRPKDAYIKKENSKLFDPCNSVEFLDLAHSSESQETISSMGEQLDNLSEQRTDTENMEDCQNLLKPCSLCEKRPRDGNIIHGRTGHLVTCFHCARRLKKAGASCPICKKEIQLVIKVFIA
Protein Mdm4 (Homo sapiens) + E3 ubiquitin-protein ligase Mdm2 (Homo sapiens), sequence (Q00987 whole entry, looked up): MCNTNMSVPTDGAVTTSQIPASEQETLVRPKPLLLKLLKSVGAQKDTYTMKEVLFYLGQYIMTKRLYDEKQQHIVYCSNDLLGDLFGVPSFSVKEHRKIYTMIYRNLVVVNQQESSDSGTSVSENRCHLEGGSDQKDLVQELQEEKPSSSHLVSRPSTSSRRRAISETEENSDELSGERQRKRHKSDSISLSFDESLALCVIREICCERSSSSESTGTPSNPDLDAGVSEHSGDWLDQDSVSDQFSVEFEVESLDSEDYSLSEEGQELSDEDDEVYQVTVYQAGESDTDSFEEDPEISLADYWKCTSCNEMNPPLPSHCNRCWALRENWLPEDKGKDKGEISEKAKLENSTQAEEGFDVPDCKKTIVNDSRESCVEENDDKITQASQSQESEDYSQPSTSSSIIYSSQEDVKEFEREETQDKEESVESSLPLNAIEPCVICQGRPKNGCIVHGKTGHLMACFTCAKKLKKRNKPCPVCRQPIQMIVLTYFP
Sentrin-specific protease 6 (Homo sapiens), sequence (Q9GZR1 628-1112 limits assumed): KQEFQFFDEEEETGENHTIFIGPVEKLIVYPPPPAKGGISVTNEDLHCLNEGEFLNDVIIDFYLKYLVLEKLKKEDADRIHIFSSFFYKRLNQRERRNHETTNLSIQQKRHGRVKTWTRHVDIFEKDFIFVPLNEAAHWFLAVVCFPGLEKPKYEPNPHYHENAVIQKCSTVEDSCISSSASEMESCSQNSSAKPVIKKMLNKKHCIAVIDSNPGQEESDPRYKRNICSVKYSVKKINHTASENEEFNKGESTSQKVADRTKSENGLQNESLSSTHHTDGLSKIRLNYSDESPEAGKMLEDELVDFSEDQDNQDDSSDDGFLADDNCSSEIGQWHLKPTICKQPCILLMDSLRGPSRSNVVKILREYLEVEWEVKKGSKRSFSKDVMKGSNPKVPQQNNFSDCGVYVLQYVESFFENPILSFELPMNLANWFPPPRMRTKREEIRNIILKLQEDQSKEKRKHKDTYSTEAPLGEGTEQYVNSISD
Sentrin-specific protease 7 (Homo sapiens), sequence (Q9BQF6 706-1050 limits assumed): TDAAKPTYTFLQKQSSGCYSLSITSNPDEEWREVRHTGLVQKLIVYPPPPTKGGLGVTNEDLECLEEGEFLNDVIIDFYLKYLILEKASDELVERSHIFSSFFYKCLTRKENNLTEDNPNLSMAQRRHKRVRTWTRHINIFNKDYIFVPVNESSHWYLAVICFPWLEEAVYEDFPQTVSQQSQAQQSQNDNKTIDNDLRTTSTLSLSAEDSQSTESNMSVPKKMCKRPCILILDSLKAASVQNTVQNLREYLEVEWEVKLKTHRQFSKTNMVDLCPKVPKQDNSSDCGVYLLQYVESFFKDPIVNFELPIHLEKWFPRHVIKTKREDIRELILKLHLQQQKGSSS
Caspase-3 (Homo sapiens), sequence (P42574 28-227 limits assumed): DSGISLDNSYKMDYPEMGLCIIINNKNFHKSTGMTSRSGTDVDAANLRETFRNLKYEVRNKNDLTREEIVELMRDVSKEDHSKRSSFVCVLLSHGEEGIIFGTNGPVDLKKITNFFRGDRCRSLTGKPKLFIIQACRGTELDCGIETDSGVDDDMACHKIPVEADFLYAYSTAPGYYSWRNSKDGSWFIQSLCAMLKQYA
Sentrin-specific protease 8 (Homo sapiens), sequence (Q96LD8 whole entry, looked up, the tested form may be a part): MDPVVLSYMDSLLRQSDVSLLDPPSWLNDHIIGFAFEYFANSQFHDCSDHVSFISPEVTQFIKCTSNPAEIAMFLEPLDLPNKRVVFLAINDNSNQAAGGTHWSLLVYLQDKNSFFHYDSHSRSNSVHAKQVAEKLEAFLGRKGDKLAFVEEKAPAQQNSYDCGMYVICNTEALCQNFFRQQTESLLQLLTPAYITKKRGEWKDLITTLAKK
PEG-3, sequence (Q6IN02 whole entry, looked up): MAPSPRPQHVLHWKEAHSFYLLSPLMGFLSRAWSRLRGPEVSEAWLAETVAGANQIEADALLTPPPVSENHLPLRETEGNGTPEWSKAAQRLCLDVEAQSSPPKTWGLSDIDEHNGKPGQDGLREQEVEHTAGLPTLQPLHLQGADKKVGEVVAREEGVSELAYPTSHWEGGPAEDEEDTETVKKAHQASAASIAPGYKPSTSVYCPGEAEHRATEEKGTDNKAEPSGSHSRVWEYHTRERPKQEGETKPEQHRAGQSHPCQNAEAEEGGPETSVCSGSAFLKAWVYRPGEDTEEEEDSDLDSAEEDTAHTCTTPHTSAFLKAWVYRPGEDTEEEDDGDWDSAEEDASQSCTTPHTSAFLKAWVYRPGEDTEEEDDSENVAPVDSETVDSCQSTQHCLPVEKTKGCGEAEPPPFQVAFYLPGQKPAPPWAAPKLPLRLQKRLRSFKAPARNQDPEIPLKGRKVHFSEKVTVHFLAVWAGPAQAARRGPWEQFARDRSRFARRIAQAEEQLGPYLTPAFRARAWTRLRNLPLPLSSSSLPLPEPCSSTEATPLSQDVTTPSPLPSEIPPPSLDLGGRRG
Carboxy-terminal domain RNA polymerase II polypeptide A small phosphatase 1 (Homo sapiens), sequence (Q9GZU7 76-261 limits assumed): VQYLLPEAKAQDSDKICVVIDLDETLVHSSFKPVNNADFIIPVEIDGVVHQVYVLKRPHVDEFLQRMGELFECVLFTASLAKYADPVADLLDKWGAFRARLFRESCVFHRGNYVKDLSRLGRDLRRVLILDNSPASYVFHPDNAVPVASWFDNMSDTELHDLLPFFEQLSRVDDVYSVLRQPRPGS
Tumor necrosis factor receptor superfamily member 10B (Homo sapiens), sequence (O14763 whole entry, looked up): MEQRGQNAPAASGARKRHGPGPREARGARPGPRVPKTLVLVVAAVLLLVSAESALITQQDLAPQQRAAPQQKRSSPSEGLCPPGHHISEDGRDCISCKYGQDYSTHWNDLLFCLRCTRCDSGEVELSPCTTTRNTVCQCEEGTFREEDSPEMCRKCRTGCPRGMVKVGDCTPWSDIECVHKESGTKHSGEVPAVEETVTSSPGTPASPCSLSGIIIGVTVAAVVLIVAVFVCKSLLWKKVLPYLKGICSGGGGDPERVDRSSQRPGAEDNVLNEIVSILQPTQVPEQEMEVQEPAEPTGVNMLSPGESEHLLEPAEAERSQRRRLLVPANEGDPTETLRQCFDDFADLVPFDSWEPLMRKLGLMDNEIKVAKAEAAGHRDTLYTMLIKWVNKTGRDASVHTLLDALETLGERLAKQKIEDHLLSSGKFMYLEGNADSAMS

COc1ccc(Nc2nc(-c3ccccc3)cs2)cc1
inhibition [1]: -140% (inactive) | inhibition [2]: 49.3% (inactive) | inhibition [3]: 89.6% (active) | inhibition [4]: 100% (active) | inhibition (Caspase-3 (Homo sapiens)): 83.7% (active) | inhibition [5]: 53.8% (active)

Cn1c(-c2ccc(C(=O)c3ccccc3)s2)nc2ccccc21
inhibition [1]: -108% (inactive) | inhibition [2]: 0% (inactive) | inhibition [3]: 11.3% (inactive) | inhibition [4]: 17.8% (inactive) | inhibition (Caspase-3 (Homo sapiens)): 23% (inactive) | inhibition [5]: 8.8% (inactive)

COc1cc(SC)ccc1C(=O)NCCOc1ccccc1Cl
inhibition [1]: -81.7% (inactive)

Cc1ccc(O)c(NC(=O)c2cc(-c3ccco3)on2)c1
inhibition [1]: 52.2% (active) | inhibition [2]: 30.6% (inactive) | inhibition [3]: 36.5% (inactive) | inhibition [4]: 81.1% (active) | inhibition (Caspase-3 (Homo sapiens)): 44.4% (inactive) | inhibition [5]: 14.4% (inactive)

Cc1csc(SCC(=O)Nc2sccc2C#N)n1
inhibition [1]: -98.6% (inactive) | inhibition [2]: 93.1% (active) | inhibition [3]: 96.1% (active) | inhibition [4]: 101% (active) | inhibition (Caspase-3 (Homo sapiens)): 97.1% (active) | inhibition [5]: 94.4% (active)

Clc1ccc2nc(CSc3ccccc3)cn2c1
inhibition [1]: -58.5% (inactive) | inhibition [2]: 53.7% (active) | inhibition [3]: 55.6% (active) | inhibition [4]: 86.6% (active) | inhibition (Caspase-3 (Homo sapiens)): 68.9% (active) | inhibition [5]: 70.8% (active)

Oc1ccc(/C=N/Nc2ccc(C(F)(F)F)cn2)cc1O
inhibition [1]: -7.8% (inactive) | activation [6]: 68.9% (active)

O=C(NCCC1CCCCN1S(=O)(=O)c1cccs1)C(=O)Nc1ccc(F)cc1F (stereo not drawn)
inhibition [1]: -3.5% (inactive)

CCN(CC)c1ccc(/C=N/NC(=O)c2cnccn2)c(O)c1
inhibition [1]: -7.5% (inactive)

Cc1c(C(=O)Nc2ccccn2)oc2ccc(Br)cc12
inhibition [1]: -77.2% (inactive) | inhibition [2]: 14.3% (inactive) | inhibition [3]: 18.5% (inactive) | inhibition [4]: 27.6% (inactive) | inhibition (Caspase-3 (Homo sapiens)): 22.7% (inactive) | inhibition [5]: 17.1% (inactive)

COc1ccc(Nc2cc(C)nc(-n3nc(C)cc3C)n2)cc1
inhibition [1]: 64.7% (active) | activation [6]: 2.6% (inactive)

Cc1ccc2cc3cc(C(=O)N4CCCCCC4)oc3nc2c1
inhibition [1]: -90.9% (inactive) | inhibition [2]: 41.9% (inactive) | inhibition [3]: 47.9% (inactive) | inhibition [4]: 79.7% (active) | inhibition (Caspase-3 (Homo sapiens)): 62.2% (active) | inhibition [5]: 47.7% (inactive)

NC(N)=N/N=C/c1ccc(OCc2ccc(Cl)cc2Cl)cc1
inhibition [7]: 35.8% (inactive) | activation (fluorescence interference) [8]: -0.23% (inactive)

CCOc1[nH]n(-c2ccc(Cl)cc2)c(=O)c1C=Nc1ccc(O)cc1
inhibition [7]: 14.8% (inactive) | activation (fluorescence interference) [8]: 5.36% (inactive)

N/C(=N\OC(=O)N1c2ccccc2Sc2ccccc21)c1ccc(Br)cc1
thermal shift relative to vanadate control [9]: -22.1% (inactive)

Cc1cc(C(=O)OCC(=O)NCc2ccco2)c(C)n1-c1ccccc1
thermal shift relative to vanadate control [9]: -3.06% (inactive)

COc1ccc(C2=Nn3c(nnc3-c3ccccc3OC)SC2)cc1OC1CCCC1
inhibition [10]: 98.4% (active) | inhibition [11]: 98.7% | inhibition [12]: 118% [at 39.5 µM]

COc1ccccc1-n1nnnc1S(=O)(=O)Cc1ccc(Cl)cc1
inhibition [10]: 99.1% (active) | inhibition [11]: 110% | inhibition [12]: 104%

CN(C)CCCn1c(SCc2ccc(Cl)cc2)nnc1-c1ccncc1
activation [6]: -0.025% (inactive)

COc1ccccc1N=Cc1c(O)c2ccccc2oc1=O
activation [6]: 124% (active) | inhibition [2]: 43.2% (inactive) | inhibition [3]: 53.7% (active) | inhibition [4]: 49.6% (inactive) | inhibition (Caspase-3 (Homo sapiens)): 19.3% (inactive) | inhibition [5]: 27.7% (inactive)

COc1ccc(OC)c(Nc2nc(-c3ccc(O)c(O)c3)cs2)c1
activation [6]: 187% (active)

CCc1ccc2c(c1)C1(NN=C(c3ccccc3)S1)C(=O)N2 (stereo not drawn)
activation [6]: 98.4% (active)

CS(=O)(=O)N(Cc1ccccc1)c1ccc(C(=O)NN=C2CCCCCC2)cc1
activation [6]: -1.8% (inactive)

CC(C)(C)C(=O)OCc1nc(-c2ccc(O)c(O)c2)cs1
activation [6]: 144% (active)

OCCNc1nc(Nc2ccc(Cl)c(Cl)c2)nc2ccccc12
activation [6]: 41% (active) | inhibition [13]: 24.3% (active) | inhibition [10]: 81.5% (active) | inhibition [11]: 110% | inhibition [12]: 105%

CCCCCC(=O)Nc1ccc(C(=O)N/N=C/c2ccc([N+](=O)[O-])cc2)cc1
activation [6]: 79% (active)

CSc1nnc(NC(=O)c2nc(S(=O)(=O)Cc3ccc(C)cc3)ncc2Cl)s1
activation [6]: 87% (active) | inhibition [14]: 100% (active) | activity [15]: 74.5% | activity [16]: 82.2%

Cc1cccc(CS(=O)(=O)c2ncc(Cl)c(C(=O)Nc3ccc(F)cc3)n2)c1
activation [6]: 88.1% (active) | inhibition [14]: 103% (active) | inhibition [17]: 95.7% (active) | inhibition [10]: 44% (active) | inhibition [18]: 99.3% (active) | inhibition [19]: 86.8% (active) | inhibition (PEG-3 [20]): 99.1% | inhibition (PEG-3 [21]): 98.3% | inhibition (Rat fibroblasts (CREF) [22]): 100% | inhibition (Rat fibroblasts (CREF) [23]): 96.3%

CCCc1cc(=S)n2c([nH]c3ccccc32)c1C#N
activation [6]: -0.45% (inactive)

O=[N+]([O-])c1ccc(C=Nc2ccc(Cl)cc2Cl)s1
activation [6]: 74.2% (active) | inhibition [2]: 9.7% (inactive) | inhibition [3]: 19.4% (inactive) | inhibition [4]: 18.5% (inactive) | inhibition (Caspase-3 (Homo sapiens)): 7.4% (inactive) | inhibition [5]: 8.1% (inactive)

CCOC(=O)/C=c1\s/c(=C\c2ccc(C#N)cc2)c(=O)n1CC(=O)Nc1cccc(C)c1C
activation [6]: 1.05% (inactive)

O=C(NCCc1ccc(Cl)cc1)c1cccc(N2CCCC2=O)c1
activation [6]: 1.95% (inactive)

COc1ccccc1/C=N\Nc1cc(C)nc(-n2nc(C)cc2C)n1
activation [6]: 38% (active)

S=C1SCN(CCN2CCOCC2)CN1Cc1ccccc1
activation [6]: 102% (active)

Cc1ccc(Cc2cnc(NC(=O)/C(C#N)=C/c3ccc(-c4cccc([N+](=O)[O-])c4)o3)s2)cc1
activation [6]: 61.4% (active)

CSc1nc(-c2ccccc2)nc(C(Cl)Cl)n1
activation [6]: 28.5% (inactive) | inhibition [14]: 97.7% (active) | inhibition [18]: 59.7% (active) | inhibition [19]: 105% (active)
